The supplement of paper PMC11732987, “Enantioselective OTUD7B fragment discovery through chemoproteomics screening and high-throughput optimisation” (Communications Chemistry, 2025)

Experiments:
Test in all cases: log2 ratio of Biotin-Ahx-Ub-VS probe labelling (fragment/DMSO); higher = less target engagement (more negative = stronger competition), active = hit call of the paper (q ≤ 0.05, log2 ratio ≤ -1)
Settings in all cases: compound concentration: 200 uM; treatment time: 3 h
[1] = target: USP34 (UniProt Q70CQ2)
In short: (§1)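 HEK293T lysate, 495 µg per sample in Tris/CHAPS/IGEPAL buffer with protease inhibitors, was treated in triplicate with fragment at 200 µM or vehicle for 3 h and then with Biotin-Ahx-Ub-VS at 0.5 µM final for 1 h. Labelled DUBs were NeutrAvidin-enriched, digested with LysC and trypsin, and run by diaPASEF LC-MS/MS. Spectronaut label-free quantities were global-median-normalised, and values are average log2 fragment/vehicle ratios by unpaired t-test on proteins with ≥2 unique peptides.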

[2] = target: T1, USP36 (UniProt Q9P275)
T1 sequence (whole entry): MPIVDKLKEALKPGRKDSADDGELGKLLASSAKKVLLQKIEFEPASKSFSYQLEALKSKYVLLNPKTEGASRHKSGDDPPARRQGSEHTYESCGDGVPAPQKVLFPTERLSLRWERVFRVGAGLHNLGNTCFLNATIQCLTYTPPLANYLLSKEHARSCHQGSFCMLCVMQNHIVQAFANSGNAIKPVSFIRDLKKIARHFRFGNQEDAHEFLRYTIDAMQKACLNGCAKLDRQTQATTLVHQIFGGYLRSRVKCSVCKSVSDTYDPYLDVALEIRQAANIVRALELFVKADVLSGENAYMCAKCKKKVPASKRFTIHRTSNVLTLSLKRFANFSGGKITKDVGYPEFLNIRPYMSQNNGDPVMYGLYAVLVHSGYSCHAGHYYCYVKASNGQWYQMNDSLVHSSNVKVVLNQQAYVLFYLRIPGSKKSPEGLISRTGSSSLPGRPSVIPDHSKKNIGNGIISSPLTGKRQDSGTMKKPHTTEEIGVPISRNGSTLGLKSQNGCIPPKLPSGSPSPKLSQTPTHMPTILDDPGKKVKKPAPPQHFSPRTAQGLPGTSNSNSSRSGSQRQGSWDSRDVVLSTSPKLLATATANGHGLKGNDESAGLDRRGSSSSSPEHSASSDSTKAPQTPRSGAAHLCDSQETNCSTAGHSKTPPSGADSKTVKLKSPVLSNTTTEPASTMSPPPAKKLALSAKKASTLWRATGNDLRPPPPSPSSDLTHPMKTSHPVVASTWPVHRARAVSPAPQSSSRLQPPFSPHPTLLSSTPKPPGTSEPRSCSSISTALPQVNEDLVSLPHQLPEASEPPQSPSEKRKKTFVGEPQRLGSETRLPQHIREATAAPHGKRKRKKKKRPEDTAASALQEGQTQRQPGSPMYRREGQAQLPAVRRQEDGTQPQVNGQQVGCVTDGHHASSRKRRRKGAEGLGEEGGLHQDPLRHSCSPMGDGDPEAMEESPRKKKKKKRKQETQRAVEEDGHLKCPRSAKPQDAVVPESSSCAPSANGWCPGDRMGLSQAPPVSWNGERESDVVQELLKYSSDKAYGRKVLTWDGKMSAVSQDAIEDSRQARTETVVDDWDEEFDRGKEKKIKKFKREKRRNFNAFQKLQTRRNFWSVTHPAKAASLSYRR
In short: as §1

[3] = target: T2, USP38 (UniProt Q8NB14)
T2 sequence (whole entry): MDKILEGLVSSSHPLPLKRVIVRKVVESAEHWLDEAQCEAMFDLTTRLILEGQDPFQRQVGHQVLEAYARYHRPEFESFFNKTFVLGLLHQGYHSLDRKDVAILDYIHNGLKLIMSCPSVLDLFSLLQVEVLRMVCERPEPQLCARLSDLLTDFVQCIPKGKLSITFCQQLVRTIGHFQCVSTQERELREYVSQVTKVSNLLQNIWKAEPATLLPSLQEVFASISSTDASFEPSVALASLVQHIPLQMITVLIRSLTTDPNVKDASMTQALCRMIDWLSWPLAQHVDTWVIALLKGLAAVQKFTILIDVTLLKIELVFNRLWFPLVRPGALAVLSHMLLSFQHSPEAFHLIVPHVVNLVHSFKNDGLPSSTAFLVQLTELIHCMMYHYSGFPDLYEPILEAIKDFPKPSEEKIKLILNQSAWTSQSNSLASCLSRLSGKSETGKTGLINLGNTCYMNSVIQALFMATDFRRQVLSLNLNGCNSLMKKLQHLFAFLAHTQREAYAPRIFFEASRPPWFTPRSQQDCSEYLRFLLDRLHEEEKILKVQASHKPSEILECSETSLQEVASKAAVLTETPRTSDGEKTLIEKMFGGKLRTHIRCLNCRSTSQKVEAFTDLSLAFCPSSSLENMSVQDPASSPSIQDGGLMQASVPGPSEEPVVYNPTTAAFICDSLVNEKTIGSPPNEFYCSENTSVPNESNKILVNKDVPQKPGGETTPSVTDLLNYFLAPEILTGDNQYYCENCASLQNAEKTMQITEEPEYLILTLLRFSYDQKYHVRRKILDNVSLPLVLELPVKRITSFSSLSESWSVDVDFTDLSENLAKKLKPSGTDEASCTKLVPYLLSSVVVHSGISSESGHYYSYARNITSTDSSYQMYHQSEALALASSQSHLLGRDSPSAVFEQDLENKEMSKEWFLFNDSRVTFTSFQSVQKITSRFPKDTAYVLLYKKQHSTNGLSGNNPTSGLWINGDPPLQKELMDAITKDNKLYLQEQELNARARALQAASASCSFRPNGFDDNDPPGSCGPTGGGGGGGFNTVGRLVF
In short: as §1

[4] = target: T3, USP39 (UniProt Q53GS9)
T3 sequence (whole entry): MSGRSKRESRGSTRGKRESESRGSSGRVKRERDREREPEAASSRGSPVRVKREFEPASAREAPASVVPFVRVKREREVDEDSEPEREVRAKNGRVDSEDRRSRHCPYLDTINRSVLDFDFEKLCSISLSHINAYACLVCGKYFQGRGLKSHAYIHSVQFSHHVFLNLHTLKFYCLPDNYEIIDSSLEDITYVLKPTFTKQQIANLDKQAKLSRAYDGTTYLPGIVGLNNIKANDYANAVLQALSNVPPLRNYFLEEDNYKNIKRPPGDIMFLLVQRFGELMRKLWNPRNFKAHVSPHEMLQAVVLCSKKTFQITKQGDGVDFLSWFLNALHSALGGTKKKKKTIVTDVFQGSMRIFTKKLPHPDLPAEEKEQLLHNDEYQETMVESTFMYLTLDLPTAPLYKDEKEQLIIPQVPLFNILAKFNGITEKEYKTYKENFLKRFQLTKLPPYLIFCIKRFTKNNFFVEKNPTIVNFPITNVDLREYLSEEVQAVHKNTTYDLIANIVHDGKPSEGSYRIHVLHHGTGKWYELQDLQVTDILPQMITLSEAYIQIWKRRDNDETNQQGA
In short: as §1

[5] = target: T4, USP4 (UniProt Q13107)
T4 sequence (whole entry): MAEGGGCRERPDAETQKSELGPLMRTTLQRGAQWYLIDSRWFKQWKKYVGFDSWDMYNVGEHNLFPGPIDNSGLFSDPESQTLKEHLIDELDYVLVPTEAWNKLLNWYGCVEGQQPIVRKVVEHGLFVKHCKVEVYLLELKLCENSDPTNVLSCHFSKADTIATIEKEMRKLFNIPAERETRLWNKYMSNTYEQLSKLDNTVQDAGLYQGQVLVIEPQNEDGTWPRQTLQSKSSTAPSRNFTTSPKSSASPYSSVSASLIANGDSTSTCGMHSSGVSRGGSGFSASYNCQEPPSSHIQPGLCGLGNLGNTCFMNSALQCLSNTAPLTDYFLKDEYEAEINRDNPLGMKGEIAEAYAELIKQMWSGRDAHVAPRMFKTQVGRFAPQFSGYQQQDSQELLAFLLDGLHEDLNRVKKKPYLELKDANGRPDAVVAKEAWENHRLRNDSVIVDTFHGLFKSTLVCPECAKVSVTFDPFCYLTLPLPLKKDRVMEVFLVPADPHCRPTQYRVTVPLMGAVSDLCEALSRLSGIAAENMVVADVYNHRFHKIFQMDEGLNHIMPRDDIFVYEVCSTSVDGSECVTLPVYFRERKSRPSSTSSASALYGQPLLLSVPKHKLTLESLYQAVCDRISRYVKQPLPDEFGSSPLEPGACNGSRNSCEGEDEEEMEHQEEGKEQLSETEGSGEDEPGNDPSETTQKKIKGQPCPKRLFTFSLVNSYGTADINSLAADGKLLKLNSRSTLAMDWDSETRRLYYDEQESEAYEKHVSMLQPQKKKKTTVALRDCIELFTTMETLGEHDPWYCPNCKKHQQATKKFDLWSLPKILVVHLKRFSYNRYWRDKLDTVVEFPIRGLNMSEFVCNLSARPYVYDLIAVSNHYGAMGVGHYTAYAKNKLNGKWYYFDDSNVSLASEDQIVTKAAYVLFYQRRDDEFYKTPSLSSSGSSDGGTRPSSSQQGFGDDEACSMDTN
In short: as §1

Measured: log2 ratio of Biotin-Ahx-Ub-VS probe labelling

Sequence of USP34 (Q70CQ2 whole entry, the tested form may be a part): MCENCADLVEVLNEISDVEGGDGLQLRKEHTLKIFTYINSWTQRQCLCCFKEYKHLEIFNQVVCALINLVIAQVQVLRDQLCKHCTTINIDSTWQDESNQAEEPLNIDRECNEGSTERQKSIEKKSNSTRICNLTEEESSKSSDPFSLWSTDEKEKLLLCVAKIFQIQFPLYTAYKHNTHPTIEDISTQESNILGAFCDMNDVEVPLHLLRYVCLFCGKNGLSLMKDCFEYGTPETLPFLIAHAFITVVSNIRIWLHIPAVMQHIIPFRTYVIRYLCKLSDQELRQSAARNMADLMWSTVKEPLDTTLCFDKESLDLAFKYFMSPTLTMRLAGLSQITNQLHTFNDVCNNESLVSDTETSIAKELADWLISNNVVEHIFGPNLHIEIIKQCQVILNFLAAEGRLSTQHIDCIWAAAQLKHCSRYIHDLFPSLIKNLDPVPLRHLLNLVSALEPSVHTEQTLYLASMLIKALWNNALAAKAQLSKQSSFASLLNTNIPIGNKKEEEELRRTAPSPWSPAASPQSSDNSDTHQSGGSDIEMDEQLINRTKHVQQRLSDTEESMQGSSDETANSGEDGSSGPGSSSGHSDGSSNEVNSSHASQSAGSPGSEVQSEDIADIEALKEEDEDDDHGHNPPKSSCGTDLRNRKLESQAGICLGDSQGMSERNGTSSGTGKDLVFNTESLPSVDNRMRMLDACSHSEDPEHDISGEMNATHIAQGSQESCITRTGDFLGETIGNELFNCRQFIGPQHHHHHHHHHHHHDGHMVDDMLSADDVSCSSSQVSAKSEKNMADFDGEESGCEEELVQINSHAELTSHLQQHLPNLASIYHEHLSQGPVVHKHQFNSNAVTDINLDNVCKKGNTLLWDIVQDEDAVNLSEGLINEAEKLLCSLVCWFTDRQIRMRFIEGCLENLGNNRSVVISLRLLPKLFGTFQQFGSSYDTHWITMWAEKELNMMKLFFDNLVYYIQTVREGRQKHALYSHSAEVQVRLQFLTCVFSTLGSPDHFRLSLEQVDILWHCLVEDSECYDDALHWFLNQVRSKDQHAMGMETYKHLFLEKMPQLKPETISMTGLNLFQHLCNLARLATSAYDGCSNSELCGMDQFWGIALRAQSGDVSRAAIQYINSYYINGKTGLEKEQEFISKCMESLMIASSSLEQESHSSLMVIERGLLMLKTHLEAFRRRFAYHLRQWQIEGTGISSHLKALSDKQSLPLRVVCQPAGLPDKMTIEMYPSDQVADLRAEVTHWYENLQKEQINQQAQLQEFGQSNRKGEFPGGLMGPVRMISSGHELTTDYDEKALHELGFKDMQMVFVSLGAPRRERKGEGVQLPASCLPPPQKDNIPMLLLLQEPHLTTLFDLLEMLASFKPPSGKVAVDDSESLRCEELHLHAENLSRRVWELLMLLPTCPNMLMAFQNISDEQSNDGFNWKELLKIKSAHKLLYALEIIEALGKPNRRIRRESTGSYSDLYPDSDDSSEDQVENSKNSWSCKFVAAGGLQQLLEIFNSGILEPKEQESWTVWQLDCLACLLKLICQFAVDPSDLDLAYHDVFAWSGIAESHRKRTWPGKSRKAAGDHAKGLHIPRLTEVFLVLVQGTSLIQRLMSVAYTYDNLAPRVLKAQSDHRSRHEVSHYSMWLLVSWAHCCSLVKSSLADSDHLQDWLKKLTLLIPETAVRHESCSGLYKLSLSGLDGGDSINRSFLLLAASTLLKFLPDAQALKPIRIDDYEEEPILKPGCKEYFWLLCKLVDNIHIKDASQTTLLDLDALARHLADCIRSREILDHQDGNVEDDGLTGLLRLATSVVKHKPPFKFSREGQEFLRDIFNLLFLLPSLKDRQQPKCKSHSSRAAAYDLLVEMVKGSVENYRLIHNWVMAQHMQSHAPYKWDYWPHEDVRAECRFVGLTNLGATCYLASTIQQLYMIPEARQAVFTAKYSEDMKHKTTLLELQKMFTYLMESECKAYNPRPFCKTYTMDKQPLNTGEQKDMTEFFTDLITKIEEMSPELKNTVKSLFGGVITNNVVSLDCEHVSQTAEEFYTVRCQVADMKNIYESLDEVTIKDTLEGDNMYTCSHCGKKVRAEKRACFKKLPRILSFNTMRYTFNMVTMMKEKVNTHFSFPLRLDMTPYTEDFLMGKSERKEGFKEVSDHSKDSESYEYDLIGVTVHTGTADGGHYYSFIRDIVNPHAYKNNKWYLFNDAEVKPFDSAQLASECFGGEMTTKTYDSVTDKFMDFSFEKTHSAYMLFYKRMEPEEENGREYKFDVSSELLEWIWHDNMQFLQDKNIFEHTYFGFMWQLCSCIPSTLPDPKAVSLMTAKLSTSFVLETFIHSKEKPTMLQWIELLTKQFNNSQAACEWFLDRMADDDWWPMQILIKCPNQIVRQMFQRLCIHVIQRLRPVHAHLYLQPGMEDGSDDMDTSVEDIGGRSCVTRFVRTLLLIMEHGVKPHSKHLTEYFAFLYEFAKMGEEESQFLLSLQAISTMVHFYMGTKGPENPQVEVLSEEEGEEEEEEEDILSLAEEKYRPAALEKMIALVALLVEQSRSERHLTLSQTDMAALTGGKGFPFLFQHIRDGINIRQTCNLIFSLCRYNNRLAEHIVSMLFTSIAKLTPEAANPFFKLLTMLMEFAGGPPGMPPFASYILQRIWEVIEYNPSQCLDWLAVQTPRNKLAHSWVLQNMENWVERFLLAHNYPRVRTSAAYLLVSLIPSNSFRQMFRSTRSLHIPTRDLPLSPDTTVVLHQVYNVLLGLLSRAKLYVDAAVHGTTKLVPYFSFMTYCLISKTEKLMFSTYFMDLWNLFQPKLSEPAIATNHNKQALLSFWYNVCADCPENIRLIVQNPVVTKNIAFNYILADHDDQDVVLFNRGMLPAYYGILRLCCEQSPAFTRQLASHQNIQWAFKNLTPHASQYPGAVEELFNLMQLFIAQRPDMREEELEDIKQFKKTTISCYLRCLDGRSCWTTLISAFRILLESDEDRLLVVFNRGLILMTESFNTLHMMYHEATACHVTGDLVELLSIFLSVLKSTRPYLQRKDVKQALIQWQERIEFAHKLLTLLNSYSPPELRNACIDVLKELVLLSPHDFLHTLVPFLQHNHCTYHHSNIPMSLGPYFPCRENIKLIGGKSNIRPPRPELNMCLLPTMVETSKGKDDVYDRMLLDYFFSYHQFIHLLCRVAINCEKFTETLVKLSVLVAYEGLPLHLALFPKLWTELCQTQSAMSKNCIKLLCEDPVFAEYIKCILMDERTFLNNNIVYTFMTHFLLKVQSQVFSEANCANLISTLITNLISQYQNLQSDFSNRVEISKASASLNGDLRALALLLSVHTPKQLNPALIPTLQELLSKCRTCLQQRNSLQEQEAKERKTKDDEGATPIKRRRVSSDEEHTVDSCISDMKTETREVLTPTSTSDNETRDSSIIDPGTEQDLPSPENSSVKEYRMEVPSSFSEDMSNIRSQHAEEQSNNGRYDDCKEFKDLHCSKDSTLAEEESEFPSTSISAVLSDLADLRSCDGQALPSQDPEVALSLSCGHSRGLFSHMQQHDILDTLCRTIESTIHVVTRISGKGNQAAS

Cl.O=C(CCl)N1CCN(Cc2ccccc2)CC1
inactive: [1] -0.191 | [2] 0.0546 | [3] -0.0649 | [4] 0.144 | [5] -0.121
